Screening results: PubChem, several laboratories
Compounds with a hit are over-represented: about 0.85% of the library has one in this group of screens.
ZTA counter: ZTA (EBV) inhibition in EBNA-1 counter-screen; P03206; ZTA-DNA binding, fluorescence polarization; inhibition, % at 11 µM; 320,000 tested, 0.15% active; AID 2234; in the data active = inhibition above about 33%
Target sequence (P03206 whole entry, looked up): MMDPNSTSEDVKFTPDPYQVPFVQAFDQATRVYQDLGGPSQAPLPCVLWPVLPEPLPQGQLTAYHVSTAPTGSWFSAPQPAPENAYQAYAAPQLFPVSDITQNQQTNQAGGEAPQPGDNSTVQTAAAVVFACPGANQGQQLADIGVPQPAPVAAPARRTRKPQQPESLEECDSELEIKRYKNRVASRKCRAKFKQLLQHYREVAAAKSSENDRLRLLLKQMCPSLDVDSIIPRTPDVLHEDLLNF
Keap1-Nrf2 PPI: disrupts human Keap1 binding to Nrf2 peptide. Keap1 Kelch-Nrf2 peptide fluorescence polarization, 1536-well. inhibition, % at 9.4 µM. 340,000 tested, 0.15% active. AID 504523; in the data active = inhibition above about 12%; inconclusive = no clear call, values can overlap the other calls; inactive = below about 7.3%;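 also: human Keap1 Kelch domain with fluorescein labeled Nrf2 9mer peptide probe; 0% = neutral control wells and 100% = peptide positive control; higher means more block of Keap1 binding to Nrf2 peptide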
LANA DNA inh: KSHV C-LANA DNA binding inhibition | MBP-C-LANA/FAM-LBS DNA binding, fluorescence polarization | inhibition, % at 9 µM | 340,000 tested, 0.078% active | AID 504423;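 active = highest replicate inhibition at or above 60% at 9 µM, even if other replicates fall short; inactive = all replicates below 60% inhibition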;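 also: 0% = neutral control wells and 100% = 4 µM acridine orange control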
E coli Lon inh: inhibitors of E. coli Lon protease. P0A9M0. purified E. coli Lon protease, fluorescence polarization. inhibition, % at 7.94 µM. 360,000 tested, 0.42% active. AID 602123; in the data active = inhibition above about 13%, passing the limit was not always enough;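 also: 0% = enzyme with probe and DMSO and 100% = no enzyme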
EBNA-1 inhibitor: blocks EBNA-1 binding to DNA; inhibition, % at 14.8 µM; 300,000 tested, 0.34% active; EBNA-1 DNA binding, fluorescence polarization; in the data active = inhibition above about 28%
EBNA-1 inh conf: EBNA-1 (EBV) inhibition, confirmation; AID 2292; 830 tested, 35% active; shares compounds with EBNA-1 inhibitor; Recombinant EBNA-1 DBD, Cy5-DNA fluorescence polarization; inhibition, % at 14.8 µM;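 active = mean inhibition across replicates above a set limit taken from the earlier primary screen, cut at about 28% in these data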;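 also: plate controls were EBNA-1 protein with DMSO for no effect and wells lacking EBNA-1 for full effect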
ZTA counter trip: blocks Epstein-Barr virus ZTA in triplicate, EBNA-1 counter-screen | 830 tested, under 10 active | shares compounds with EBNA-1 inhibitor | inhibition, % at 11.1 µM | Zta-ZRE DNA binding, Cy5 fluorescence polarization | AID 2328;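 active = mean inhibition over triplicates above a set limit taken from the primary EBNA-1 screen, cut at about 37% in these data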;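 also: purified full length Zta protein with Cy5 labeled ZRE DNA probe; 0% = Zta with DMSO and 100% = wells lacking Zta protein; inhibitors lower polarization by freeing the labeled DNA probe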
Zta DNA confirm: EBV ZTA DNA binding inhibition, confirmation; shares compounds with ZTA counter; inhibition, % at 11.1 µM; 320 tested, 30% active; Zta-ZRE DNA binding, fluorescence polarization;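 active = mean inhibition across triplicate runs above the hit threshold derived for the original primary screen, cut at about 33% in these data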;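 also: 0% = Zta with DMSO and 100% = wells lacking Zta protein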
EBNA-1 counter: counter-screen for ZTA inhibitors: EBNA-1 DNA binding inhibition. shares compounds with ZTA counter. fluorescence polarization. inhibition, % at 14.8 µM. 320 tested, under 10 active. AID 2362; call rule not given here
eLon confirm: confirmation of E. coli Lon protease inhibitors | AID 602230 | 1,400 tested, 31% active | inhibition, % at 7.94 µM | purified E. coli Lon, fluorescence polarization | shares compounds with E coli Lon inh; in the data active = inhibition above about 16%;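 also: 0% = enzyme with probe and DMSO and 100% = no enzyme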
* hit, by the source's call; ? = inconclusive; . = no result shown; + = active, no number; ! = not confirmed by another sample.

SMILES	ZTA counter	Keap1-Nrf2 PPI	LANA DNA inh	E coli Lon inh	EBNA-1 inhibitor	Zta DNA confirm	EBNA-1 counter	others
COc1ccc(-c2nc(N)n(C(=O)c3cccs3)n2)cc1	79.0*	-0.6	-0.3	-2.5	9.8	-6.2	-9.7
O=C(COc1ccccc1)NCc1ccc(-n2cccc2)cc1	-6.3	1.8	0.8	4.8	91.8*	.	.	EBNA-1 inh conf=41.6*;ZTA counter trip=16.5
CN(C)c1ccc(/C=C2\CCC/C(=C\c3ccccc3)C2=O)cc1	2.5	3.0	1.0	-182.8	-2.6	.	.
Cc1ccc2cccc(NC(=S)NC(=O)c3ccnn3C)c2n1	-21.4	-1.4	-0.1	-10.9	39.9*	.	.	EBNA-1 inh conf=32.1*;ZTA counter trip=5.1
CC1CCC2(CC1)NC(=O)N(CC(=O)Nc1ccc(F)cc1)C2=O (centres undefined)	-5.8	4.4	0.6	-10.4	.	.	.
C#CCOCCOCCOCCNc1nc(N2CCN(C(=O)CCCCCCCCCCNC(=O)Cn3cc(CCCCCN)nn3)CC2)nc(N2CCN(C(=O)CCCCCCCCCCNC(=O)[C@@H](CCC(=O)O)n3cc(CCCCCN)nn3)CC2)n1	60.8*	-17.2	-0.1	-0.4	3.5	3.1	-6.8
O=C(NCc1ccccc1)c1ccc(CS(=O)Cc2cccc(Cl)c2)o1 (centres undefined)	.	.	.	-1.6	.	.	.
CN(C(=O)COC(=O)c1cc2c(s1)CCCCC2)c1ccccc1	-9.8	-1.6	-2.5	29.6*	82.2*	.	.	EBNA-1 inh conf=-0.1;ZTA counter trip=9.4;eLon confirm=2.3
CCc1ccc(Nc2nnc(SCn3nnc4ccccc4c3=O)s2)cc1	2.9	0.0	0.6	-11.2	-15.3	.	.
COc1ccc2nc(NC(=O)CSc3ccccc3)sc2c1	-3.6	-1.6	-0.2	-1.3	3.9	.	.
Cc1cc(C)nc(NC(=O)NS(=O)(=O)Nc2ccc(Br)cn2)n1	33.1*	-3.8	9.7	7.8	14.9	-5.9	-2.6
COCCn1cnnc1SCC(=O)Nc1cc(OC)c([N+](=O)[O-])cc1C	19.9	-0.1	-1.2	-15.3	+	.	.	EBNA-1 inh conf=-2.7;ZTA counter trip=-5.4
C#CCOCCOCCOCCNc1nc(N2CCN(C(=O)CCCCCCCCCCNC(=O)Cn3cc(CCCCCN)nn3)CC2)nc(N2CCN(C(=O)CCCCCCCCCCNC(=O)[C@@H](CCSC)n3cc(CCO)nn3)CC2)n1	80.4*	-15.4	-4.6	6.0	8.4	24.1	-0.4
Cc1ccc2oc(-c3cccc(NC(=O)c4ccc(Br)o4)c3)nc2c1	2.5	-0.3	0.5	-11.6	-0.2	.	.
C[C@H](NC(=O)c1ccc(Cl)cc1)C(=O)OCn1nnc2ccccc2c1=O	.	3.1	0.4	11.2	.	.	.
O=C(CSc1ncn(-c2ccccc2)n1)Nc1nc(-c2ccccc2)cs1	0.2	-1.5	-0.6	10.4	16.2	.	.
CCCC(=O)NCc1ccc2c(c1)cc(C)n2C	0.8	-2.7	-0.4	2.3	-13.3	.	.
CCN(CCO)c1ccc(NC(=S)Nc2cccc(S(=O)(=O)N(C)C)c2)cc1	40.9*	-0.4	-0.1	-7.4	23.3	8.8	3.5
O=C(Nc1ccc(-c2nc3ccc(NC(=O)c4cccs4)cc3[nH]2)cc1)c1cccs1	55.3*	1.3	0.4	2.1	-12.1	43.0*	3.9
CC1=CC(C)(C)Nc2ccccc21	38.6*!	-0.3	-0.2	7.2	13.9	21.6	10.8
O=C1C(=Cc2ccc(Br)o2)C(=O)c2ccccc21	51.9*	?	105.5*	7.2	1.6	50.7*	13.3
CCOc1ccc(N2C(=O)/C(=C/c3ccccc3)N=C2SC)cc1	41.6*	-1.3	1.4	2.6	-0.6	1.3	-4.4
N#Cc1c2c(c(NCc3ccco3)n3c1nc1ccccc13)CCC2	2.4	-7.6	1.8	-26.9	-9.4	.	.
O=C(CSc1cn(Cc2ccccc2)c2ccccc12)Nc1nccs1	2.0	-7.4	-1.2	7.1	36.3*	.	.	EBNA-1 inh conf=8.2;ZTA counter trip=6.3
COc1cccc(NC(=O)CN2CCc3ccccc3C2)c1	3.3	-3.5	-2.1	2.4	0.7	.	.
SMILES	ZTA counter	Keap1-Nrf2 PPI	LANA DNA inh	E coli Lon inh	EBNA-1 inhibitor	Zta DNA confirm	EBNA-1 counter	others
Cc1ccccc1NC(=O)CN1CCN(Cc2ccccc2)CC1	-0.6	1.7	1.6	4.3	-6.8	.	.
COc1cc(NC(=O)C2=C(N3CCOCC3)/C(=C\c3ccc(N(C)C)cc3)CCC2)cc(OC)c1OC	100.5*	-6.9	0.9	-80.1	4.9	-5.3	-3.2
COc1ccc(Cn2c(SCc3ccc(C)cc3)nc3cc(OC)c(OC)cc3c2=N)cc1Cl	35.4*	-6.3	-1.6	-0.3	8.9	11.7	23.5
C#CCOCCOCCOCCNc1nc(N2CCN(C(=O)CCCCCCCCCCNC(=O)Cn3cc(CCCCCN)nn3)CC2)nc(N2CCN(C(=O)CCCCCCCCCCNC(=O)Cn3cc(CCCCCN)nn3)CC2)n1	48.6*	-29.3	-17.5	14.8	0.1	37.8*	-7.3
O=C(Cn1c(=O)oc2ccccc21)Nc1cccc(Cl)c1	13.8	-3.0	10.4	3.6	7.7	.	.
CCOc1ccc(C2C=C(c3ccc(C)cc3)Nc3nnnn32)cc1 (centres undefined)	8.8	-0.4	7.0	24.3*	51.7*	.	.	EBNA-1 inh conf=2.3;ZTA counter trip=6.2;eLon confirm=-1.9
CCC(CC)C(=O)N(C)c1c(C)nc2c(OCc3cc(Cl)cc(Cl)c3)cccn12	.	.	.	6.7	.	.	.
O=C(OCN1C(=O)c2ccccc2C1=O)c1ccccc1	5.5	8.7	0.8	-17.4	-3.4	.	.
COc1cc(/C=C/C(=O)OCC(=O)N(CC(C)C)c2c(N)n(Cc3ccccc3)c(=O)[nH]c2=O)ccc1O	.	3.4	2.2	-3.8	.	.	.
COc1cccc(Nc2nnc(SCn3nnc4ccccc4c3=O)s2)c1	4.3	2.6	-0.1	2.8	43.1*	.	.	EBNA-1 inh conf=37.8*;ZTA counter trip=15.9
Cn1nnnc1Sc1ncnc2scc(-c3cc4ccccc4o3)c12	37.7*	-6.9	-1.7	-2.9	.	30.1	-9.0
C=CCn1c(COc2ccc(OC)cc2)nnc1SC(C)C(=O)NC1CC1 (centres undefined)	14.6	-4.8	-0.2	-1.4	.	.	.
Cc1ccc2c(c1C)NC(C(=O)O)C1CC=CC21 (centres undefined)	4.6	6.6	3.0	-5.7	10.1	.	.
O=C1/C(=C/c2cccnc2)CC/C1=C\c1cccnc1	-6.0	-1.5	-2.6	1.8	-5.5	.	.
CCCCCC(=O)Nc1cc(S(=O)(=O)N2CCOCC2)ccc1Oc1ccc(OCC)cc1	-4.0	-3.6	0.3	-1.7	0.5	.	.
CCOC(=O)C1(Cc2ccccc2)CCN(Cc2cccn2-c2nccs2)CC1	34.1*	0.1	-2.9	-1.5	-0.5	-13.4	-8.5
Cc1cnc(C(=O)N2CCN(S(=O)(=O)c3ccc4ccccc4c3)CC2)cn1	17.5	-3.5	-2.6	0.5	5.3	.	.
NC(=O)c1sc2nc3c(c(-c4ccco4)c2c1N)CCC3	-6.2	-1.4	0.5	-6.2	-9.1	.	.
Cc1ccc(-c2cc(C(=O)NCCCN3CCOCC3)c3ccc(Cl)c(C)c3n2)cc1	34.0*	-0.5	1.4	-21.8	-6.1	0.7	-3.6
COc1cc(C#Cc2c(-c3cncn3C)n(C)c3ccc(-c4ccc(OC)c(OC)c4)cc23)cc(OC)c1	37.8*	-3.5	0.8	-13.4	.	35.9*	7.3
